# Results as given in PubChem BioAssay AID720509 (The Scripps Research Institute Molecular Screening Center, 2013).
# Among all 370,000 compounds or so, about 760 (0.21%) were called active. The full list was thinned out, with actives kept by preference. A number with no mark means an inactive call.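 How the source made its calls: active means inhibition above a per-campaign cutoff: mean of compounds within control limits plus 3 SD (cut at about 15% in these data); inactive means the rest.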
# Biological target: Fibrinogen beta chain (Homo sapiens) (UniProt P02675)
# Test: inhibitors of Tn6 peptide binding to fibrin DD(E), primary screen, biochemical, fluorescence polarization, human fibrin, Tn6 probe (AID 720509);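 further: 0% = median of all compound wells on the plate and 100% = blocking peptide control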
# Conditions: Fibrin DD(E) TRITC-Tn6 fluorescence polarization displacement; at 8.3 µM; stronger effect = higher value
# Sequence of Fibrinogen beta chain (Homo sapiens) (P02675 whole entry, looked up): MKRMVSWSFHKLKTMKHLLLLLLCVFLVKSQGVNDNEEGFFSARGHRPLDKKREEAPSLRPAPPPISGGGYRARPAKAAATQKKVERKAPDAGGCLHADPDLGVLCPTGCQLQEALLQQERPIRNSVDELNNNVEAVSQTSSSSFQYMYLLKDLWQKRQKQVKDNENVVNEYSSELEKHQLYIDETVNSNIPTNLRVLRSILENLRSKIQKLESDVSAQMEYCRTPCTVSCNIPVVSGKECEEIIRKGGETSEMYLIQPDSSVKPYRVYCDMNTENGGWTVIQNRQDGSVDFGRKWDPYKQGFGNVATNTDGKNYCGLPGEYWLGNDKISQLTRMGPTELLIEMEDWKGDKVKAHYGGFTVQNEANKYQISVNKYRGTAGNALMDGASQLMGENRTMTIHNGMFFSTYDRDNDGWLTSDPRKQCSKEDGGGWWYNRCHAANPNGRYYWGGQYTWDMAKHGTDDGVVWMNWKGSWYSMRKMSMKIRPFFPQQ
row,SMILES,inhibition
1,Cc1nnsc1S(=O)(=O)Cc1ccccc1Cl,16.3% (active)
2,O=C(Nc1cccc(-c2nc3ccccc3[nH]2)c1)c1ccc(C(=O)Nc2cccc(-c3nc4ccccc4[nH]3)c2)cc1,19.9% (active)
3,O=C(NCC1CCCO1)c1ccccc1-c1nc(-c2ccccc2Cl)no1 (centres undefined),8.29%
4,CCOC(=O)N1CCN(Cc2nc(N)nc(Nc3ccc(C)cc3)n2)CC1,17% (active)
5,CCOc1ccc(C(=O)Nc2cc(Cl)ccc2-n2cncn2)cc1OC,2.72%
6,COC(C/C=C/C(=O)[C@@H](C)OCc1ccccc1)OC,5.15%
7,COc1ccc(C)cc1NC(=S)Nc1ccccc1SC,-8.72%
8,O=C(COc1ccc(Cl)cc1)NCCSc1ccccc1,-0.51%
9,Cc1oc2nc(SCC(=O)Nc3ccc(S(N)(=O)=O)cc3)nc(NC(=O)c3ccccc3)c2c1C,24.4% (active)
10,O=C(OCc1cc(=O)n2ccsc2n1)C1(c2ccc(Cl)cc2)CC1,4.84%
11,COc1ccc(CC(=O)Nc2c3c(nn2-c2cccc(Cl)c2)CS(=O)C3)cc1 (centres undefined),-10.3%
12,O=c1cc(Cn2nnc(-c3ccc(Cl)cc3)n2)nc2sccn12,16.1% (active)
13,COc1cccc(NC(=O)C2(C)CCN2Cc2ccccc2Cl)c1 (centres undefined),0.5%
14,CCCCNC(=O)OC1CC2CC1[C@H]1CCCCN1C2=O (some centres undefined),-8.63%
15,CCCCNC(=O)C[C@@H]1C[C@@]2(C(=O)OCC)CCC=C2N(Cc2ccco2)C1=O,3.81%
16,Cc1ccccc1OCC(=O)Nc1nnc(S(=O)(=O)N2CCCC2)s1,3.91%
17,C[C@@H](C(=O)N1CCNCC1)n1cc(CCC(=O)O)nn1,-0.49%
18,COc1cc(NC(=S)NNC(=O)CC(C)C)c(OC)cc1Cl,9.57%
19,CC(=O)N/C(=C\c1ccc(F)cc1)C(=O)NC(Cc1ccccc1)C(=O)O (centres undefined),2.99%
20,N=c1n(Cc2ccc(Cl)cc2)c2ccccc2n1CC(O)c1ccco1 (centres undefined),0.26%
21,CN1CCN(S(=O)(=O)c2ccc(Nc3ccc(F)cc3)nc2)CC1,-3.71%
22,Cc1oc2nc(SCC(=O)NCc3cccnc3)nc(N)c2c1C,7.93%
23,O=C(OCCOc1ccccc1Cl)c1cc(S(=O)(=O)N2CCCCC2)ccc1N1CCOCC1,-7.85%
24,Cc1ccc(OCCNC(=O)c2cccc(S(=O)(=O)N3CCN(Cc4ccccc4)CC3)c2)cc1,4.41%
25,Cc1ccc(NC(=O)C(C)Sc2nnc(C3CC3)n2C2CC2)cc1S(=O)(=O)N1CCOCC1 (centres undefined),-3.46%

row,SMILES,inhibition
1,Cc1cc(=O)oc(C)c1C(=O)NCCN(C)Cc1ccccc1,-1.95%
2,O=S(=O)(NCC1CN(S(=O)(=O)c2ccc3c(c2)OCCO3)C1)c1c(F)cccc1F,0.97%
3,COC(=O)C1=C(C)N(c2ccc(C)cc2)/C(=C/c2ccc(O)cc2)C1=O,1.49%
4,CC[C@@H]1CC2=C(C(=O)OC(C)(C)O2)[C@@H](CC)O1,-4.34%
5,CC(C)N(c1ccccc1)c1ncnc(NCCC(=O)O)c1[N+](=O)[O-],0.23%
6,COC(=O)C1=C(C)NC(=S)NC1c1ccc(OC)cc1 (centres undefined),0.81%
7,CCN(CC)CCCC(C)n1c2nc(=O)[nH]c(=O)c-2nc2cc(Cl)ccc21 (centres undefined),0.53%
8,COc1cc(OC)cc(-c2c(-c3cccs3)c3cc(-c4ccc(OC)cc4F)ccc3n2C)c1,8.62%
9,C=CCNC(=S)N1CCN(CCN=Cc2c(C)[nH]n(-c3ccc([N+](=O)[O-])cc3)c2=O)CC1,-4.37%
10,Cc1cc2cc(CNC(=O)c3cccs3)ccc2[nH]1,-2.34%
11,COc1ccc(-c2c(-c3cc(OC)cc(OC)c3)n(C)c3ccc(-c4ccn[nH]4)cc23)cc1,7.03%
12,CCOc1ccc(C(=O)Nc2cccc(-c3ccc4nncn4n3)c2)cc1,12.2%
13,COc1cccc(NC(=O)Cn2c3ccc(F)cc3c3nc4n(c(=O)c32)CCS4)c1,-7.55%
14,CCCC1(C(=O)OCC)NC(c2ccc(N(C)C)cc2)C2C(=O)N(c3ccc4c(c3)OCCO4)C(=O)C21 (centres undefined),-9.09%
15,CCOC(=O)C1CCCN(Cc2nc(N)nc(Nc3ccc(C)cc3)n2)C1 (centres undefined),-3.73%
16,C[C@H](CO)N1C[C@H](C)[C@@H](CN(C)Cc2ccc(-c3ccccc3)cc2)Oc2ccc(NC(=O)Cn3cnnn3)cc2C1=O,4.05%
17,COc1ccc(C(=O)C2CCCN(S(=O)(=O)c3cccc(C)c3)C2)c(C)c1 (centres undefined),-7.45%
18,COc1ccc(S(=O)(=O)NC(CC(=O)NCc2ccccc2OC)c2ccco2)cc1 (centres undefined),2.08%
19,CN(CC(=O)Nc1ccccc1Cl)C(=O)c1ccccc1SCC(=O)N1CCCC1,-6.29%
20,COc1ccc(C2/C=C\CN(S(=O)(=O)c3cccs3)CC(=O)N2Cc2ccc(F)cc2)cc1 (centres undefined),-0.69%
21,O=C(NNc1cc(Cl)cc(Cl)c1)c1c(F)cccc1Cl,1.43%
22,C[C@@H]1CN([C@H](C)CO)S(=O)(=O)c2ccc(C#CC3CCCCC3)cc2O[C@H]1CN(C)C(=O)Cc1ccncc1,2.11%
23,Cc1ccc(-c2nc(C)sc2CC(=O)O)cc1,16.2% (active)
24,O=C(CSc1n[nH]c(-c2cccnc2)n1)Nc1ccnc2ccccc12,-0.07%
